Rows were chosen to be rich in hits. Some 2% of all compounds tested hit in one or more screens of this group.
Arbovirus anti – blocks arbovirus infection | AID 1251 | 0.37% of 200,000 active | arbovirus infection cell-based antiviral screen | inhibition, % at 10 µM; in the data active = inhibition above about 30%
Wee1 degr inh – inhibitors of human Wee1 degradation | 1.2% of 220,000 active | HeLa Luc-Wee1K328M stability, luciferase luminescence; 100% = proteasome inhibitor MG132 effect | AID 1321 | reporter increase, % at 5 µM;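 active = activation above the mean of all tested compounds plus 3 SD, set per screening run, cut at about 8.8% in these data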;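 note: cells exposed to compound for 20 h before luminescence read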
Hsp70 activator – Hsp70 transcriptional activation, primary screen | activation, % at 10 µM | 0.04% of 200,000 active | HeLa Hsp70 promoter luciferase reporter, luminescence; scaled: vehicle 0, proteasome-inhibitor control 100%;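 active = activation above the mean across all tested compounds plus 3 SD, cutoff set per campaign, cut at about 5.5% in these data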
PKD1 kinase inh – blocks activity of human protein kinase D1 | Q15139 | PKD1 kinase fluorescence polarization assay | inhibition, % (no concentration beside the values) | 0.056% of 200,000 active | AID 797; in the data active = inhibition above about 50%
Target sequence (Q15139 whole entry, looked up): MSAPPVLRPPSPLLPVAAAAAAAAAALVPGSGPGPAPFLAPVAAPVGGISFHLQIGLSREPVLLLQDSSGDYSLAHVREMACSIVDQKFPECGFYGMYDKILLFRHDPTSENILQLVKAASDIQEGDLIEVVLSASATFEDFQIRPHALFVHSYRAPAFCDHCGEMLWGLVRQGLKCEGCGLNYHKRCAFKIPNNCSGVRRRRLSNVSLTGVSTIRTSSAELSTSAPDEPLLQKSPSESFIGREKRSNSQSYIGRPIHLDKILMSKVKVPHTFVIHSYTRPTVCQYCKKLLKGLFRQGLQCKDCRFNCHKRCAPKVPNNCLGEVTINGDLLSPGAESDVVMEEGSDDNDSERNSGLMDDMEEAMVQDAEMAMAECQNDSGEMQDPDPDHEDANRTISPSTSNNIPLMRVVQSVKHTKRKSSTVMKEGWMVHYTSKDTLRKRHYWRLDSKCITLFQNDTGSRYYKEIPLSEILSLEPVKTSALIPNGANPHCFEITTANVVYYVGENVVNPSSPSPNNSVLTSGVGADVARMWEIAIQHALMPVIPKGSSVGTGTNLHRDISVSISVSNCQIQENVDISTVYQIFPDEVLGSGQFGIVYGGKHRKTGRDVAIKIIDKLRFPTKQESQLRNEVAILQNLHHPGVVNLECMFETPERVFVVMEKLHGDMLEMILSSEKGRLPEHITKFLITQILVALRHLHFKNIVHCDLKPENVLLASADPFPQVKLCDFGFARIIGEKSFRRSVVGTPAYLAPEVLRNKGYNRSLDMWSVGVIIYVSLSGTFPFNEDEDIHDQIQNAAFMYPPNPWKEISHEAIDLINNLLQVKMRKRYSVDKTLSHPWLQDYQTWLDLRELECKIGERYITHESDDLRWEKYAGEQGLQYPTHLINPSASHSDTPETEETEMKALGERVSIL
Efa HMGR inh – blocks class II HMG-CoA reductase of Enterococcus faecalis; 0.41% of 190,000 active; inhibition, % at 10 µM; purified E. faecalis HMGR, NADPH absorbance 340 nm kinetic;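 active = inhibition above a set limit, the median over all tested compounds plus 3 SD, cut at about 9.5% in these data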;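 note: enzyme runs in reverse so mevalonate oxidation gives rising NADPH absorbance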
A number is an active result.

Results for O=C(Cn1c(-c2cscn2)nc2ccccc21)Nc1ccc2ccccc2c1 ?
Arbovirus anti: inactive; Wee1 degr inh: 10.7; Hsp70 activator: inactive; PKD1 kinase inh: inactive; Efa HMGR inh: inactive

What do the screens show for `COc1ccccc1NC(=O)C12CC3CC(C1)CC(c1ccc(C)cc1)(C3)C2`?
Arbovirus anti: 32; Wee1 degr inh: inactive; Hsp70 activator: inactive; PKD1 kinase inh: inactive; Efa HMGR inh: inactive

What do the screens show for `CC(=O)Nc1ccc(S(=O)(=O)Nc2cccc(-c3ccc4nncn4n3)c2)cc1`?
Arbovirus anti: inactive; Wee1 degr inh: inactive; Hsp70 activator: inactive; PKD1 kinase inh: inactive; Efa HMGR inh: 11

Results for CSc1ccc(NC(=O)c2cccnc2)cc1C#N ?
Arbovirus anti: inactive; Wee1 degr inh: 8.8; Hsp70 activator: inactive; PKD1 kinase inh: inactive; Efa HMGR inh: inactive

What do the screens show for `CC(C)CN(C(=O)COC(=O)c1c(Cl)ccc(Cl)c1Cl)C1CCS(=O)(=O)C1` (configuration not stated)?
Arbovirus anti: inactive; Wee1 degr inh: 8.8; Hsp70 activator: inactive; PKD1 kinase inh: inactive; Efa HMGR inh: inactive

What do the screens show for `Cc1ccc(CSc2nc3ccccc3cc2C=O)cc1`?
Arbovirus anti: inactive; Wee1 degr inh: 10.3; Hsp70 activator: inactive; PKD1 kinase inh: inactive; Efa HMGR inh: inactive

How did Nc1nonc1NC(=O)CSc1ncccc1C(=O)O do in these assays?
Arbovirus anti: inactive; Wee1 degr inh: 14.1; Hsp70 activator: inactive; PKD1 kinase inh: inactive; Efa HMGR inh: inactive

What do the screens show for `O=[N+]([O-])c1ccc2[nH]nc(-c3ccccc3)c2c1`?
Arbovirus anti: inactive; Wee1 degr inh: 8.9; Hsp70 activator: inactive; PKD1 kinase inh: inactive; Efa HMGR inh: 9.8

What do the screens show for `O=C(CSCc1ccc(Cl)cc1)Nc1cccc(C(=O)Nc2ccccc2C(=O)O)c1`?
Arbovirus anti: 36; Wee1 degr inh: inactive; Hsp70 activator: inactive; PKD1 kinase inh: inactive; Efa HMGR inh: inactive

Results for CCOC(=O)C1(Cc2ccc(OC)cc2)CCN(C(=O)CCn2cccn2)CC1 ?
Wee1 degr inh: inactive

What do the screens show for `COc1cc(NC(=O)CCC(=O)OCCCC(F)(F)C(F)(F)F)nc(OC)n1`?
Arbovirus anti: inactive; Wee1 degr inh: inactive; Hsp70 activator: inactive; PKD1 kinase inh: inactive; Efa HMGR inh: inactive

How did CC(C)(C)NC(=O)C(c1c[nH]c2ccccc12)N(C(=O)Cn1nnc(-c2ccc(F)cc2)n1)c1cccc(O)c1 (configuration not stated) do in these assays?
Arbovirus anti: inactive; Wee1 degr inh: inactive; Hsp70 activator: inactive; PKD1 kinase inh: inactive; Efa HMGR inh: inactive

Results for CN(Cc1nc(Cc2ccccc2F)no1)[C@@H]1CS(=O)(=O)C[C@H]1O ?
Arbovirus anti: inactive; Wee1 degr inh: inactive; Hsp70 activator: inactive; PKD1 kinase inh: inactive; Efa HMGR inh: inactive

How did CC(C)CSC1=NSC2=NC(=O)/C(=C\c3cccs3)C(=N)N12 do in these assays?
Arbovirus anti: 48; Wee1 degr inh: inactive; Hsp70 activator: inactive; PKD1 kinase inh: inactive; Efa HMGR inh: inactive

Results for CC(C)Cn1c(N)c(C(=O)CSc2nc3ccccc3c(=O)n2CCCN2CCOCC2)c(=O)n(C)c1=O ?
Arbovirus anti: inactive; Wee1 degr inh: inactive; Hsp70 activator: inactive; PKD1 kinase inh: inactive; Efa HMGR inh: inactive

How did COc1ccc(OC)c(NC(=O)CSc2ncccc2C(=O)O)c1 do in these assays?
Arbovirus anti: inactive; Wee1 degr inh: inactive; Hsp70 activator: inactive; PKD1 kinase inh: inactive; Efa HMGR inh: inactive

Results for O=C(COC(=O)c1cc(-c2ccc(F)cc2)nc2ccccc12)NCC1CCCO1 (configuration not stated) ?
Arbovirus anti: inactive; Wee1 degr inh: inactive; Hsp70 activator: inactive; PKD1 kinase inh: inactive; Efa HMGR inh: inactive

How did CS(=O)(=O)N1N=C(c2ccccc2)CC1c1ccc2c(c1)OCO2 (configuration not stated) do in these assays?
Arbovirus anti: inactive; Wee1 degr inh: inactive; Hsp70 activator: inactive; PKD1 kinase inh: inactive; Efa HMGR inh: inactive

Results for CC[n+]1ccc(C(=O)NCc2ccccc2)cc1 ?
Arbovirus anti: inactive; Wee1 degr inh: inactive; Hsp70 activator: inactive; PKD1 kinase inh: inactive; Efa HMGR inh: inactive

How did COCC(C)NC(=O)CCc1nnc(C2(c3ccc(Cl)cc3)CCC2)o1 (configuration not stated) do in these assays?
Arbovirus anti: inactive; Wee1 degr inh: 8.9; Hsp70 activator: inactive; PKD1 kinase inh: inactive; Efa HMGR inh: inactive

What do the screens show for `O=C(OCc1nnc(-c2ccccc2)o1)C12CC3CC(CC(Br)(C3)C1)C2`?
Arbovirus anti: inactive; Wee1 degr inh: 9.6; Hsp70 activator: inactive; PKD1 kinase inh: inactive; Efa HMGR inh: inactive

What do the screens show for `CSC1=NSC2=NC(=O)/C(=C\c3cccs3)C(=N)N12`?
Arbovirus anti: 41; Wee1 degr inh: inactive; Hsp70 activator: inactive; PKD1 kinase inh: inactive; Efa HMGR inh: inactive

Results for Cn1nnc2cc(C(=O)Nc3ccc4ccccc4c3)ccc21 ?
Arbovirus anti: inactive; Wee1 degr inh: inactive; Hsp70 activator: inactive; PKD1 kinase inh: inactive; Efa HMGR inh: 13

How did C[C@H](NC(=O)c1nc[nH]c1C(=O)NCCCCCNC(=O)OC(C)(C)C)C(=O)OCc1ccccc1 do in these assays?
Arbovirus anti: inactive; Wee1 degr inh: 9.1; Hsp70 activator: inactive; PKD1 kinase inh: inactive; Efa HMGR inh: inactive

What do the screens show for `Cc1cn2nc(N)c3ccccc3c2n1`?
Arbovirus anti: inactive; Wee1 degr inh: inactive; Hsp70 activator: inactive; PKD1 kinase inh: inactive; Efa HMGR inh: inactive

What do the screens show for `O=C(Nc1nc2c(s1)CN(Cc1ccccc1)CC2)c1cccc(S(=O)(=O)N2CCc3ccccc32)c1`?
Arbovirus anti: inactive; Wee1 degr inh: 12; Hsp70 activator: inactive; PKD1 kinase inh: inactive; Efa HMGR inh: inactive

Results for Cc1ncsc1C(=O)N1N=C2/C(=C/c3ccc(N4CCOCC4)cc3)CCCC2C1c1ccc(N2CCOCC2)cc1 (configuration not stated) ?
Arbovirus anti: inactive; Wee1 degr inh: 9.0; Hsp70 activator: inactive; PKD1 kinase inh: inactive; Efa HMGR inh: inactive

How did O=C(Nc1nc2ccccc2s1)c1ccc(OCC2CCCO2)cc1 (configuration not stated) do in these assays?
Arbovirus anti: 31; Wee1 degr inh: inactive; Hsp70 activator: inactive; PKD1 kinase inh: inactive; Efa HMGR inh: inactive

What do the screens show for `CCn1c(CSc2ncccn2)nnc1SCC(=O)N1CCCCC1`?
Arbovirus anti: inactive; Wee1 degr inh: inactive; Hsp70 activator: inactive; PKD1 kinase inh: inactive; Efa HMGR inh: inactive

Results for O=S(=O)(c1cccc(-c2nnc3n2CCCCC3)c1)N1CCCC1 ?
Arbovirus anti: inactive; Wee1 degr inh: inactive; Hsp70 activator: inactive; PKD1 kinase inh: inactive; Efa HMGR inh: inactive

Results for OC(COc1cccc2ccccc12)CN1CCN(c2ccccc2Cl)CC1 (configuration not stated) ?
Wee1 degr inh: inactive

What do the screens show for `COc1ccc(N2C(=O)CCC2=O)cc1`?
Arbovirus anti: inactive; Wee1 degr inh: inactive; Hsp70 activator: inactive; PKD1 kinase inh: inactive; Efa HMGR inh: inactive

What do the screens show for `CCOC(=O)c1ccc(CC(=O)c2oc3cc(O)ccc3c2C)o1`?
Arbovirus anti: inactive; Wee1 degr inh: 10; Hsp70 activator: inactive; PKD1 kinase inh: inactive; Efa HMGR inh: inactive

Results for N#CC1CC(c2ccccc2)=NN1c1ccccc1[N+](=O)[O-] (configuration not stated) ?
Arbovirus anti: inactive; Wee1 degr inh: 10; Hsp70 activator: inactive; PKD1 kinase inh: inactive; Efa HMGR inh: inactive

What do the screens show for `Cc1ccc(C(=O)NNC(=O)c2cccc(S(=O)(=O)N3CCN(c4ccccc4)CC3)c2)cc1`?
Arbovirus anti: inactive; Wee1 degr inh: inactive; Hsp70 activator: inactive; PKD1 kinase inh: inactive; Efa HMGR inh: inactive

How did COc1ccc(S(=O)(=O)N(NC2=NS(=O)(=O)c3ccccc32)C(=O)C(C)C)cc1 do in these assays?
Arbovirus anti: inactive; Wee1 degr inh: inactive; Hsp70 activator: inactive; PKD1 kinase inh: inactive; Efa HMGR inh: 10.6

How did CC(C)(C)NC(=O)c1ccc2c(c1)CCO2 do in these assays?
Wee1 degr inh: inactive

Source: PubChem BioAssay (several laboratories)
